Data on 15 molecules can be found in PubChem BioAssay.

Test [1] relates to TRPC4 beta (transient receptor potential cation channel C4), mouse. Briefly: activators of mouse TRPC4 channel, confirmation, cell-based, Fluo4 calcium, HEK293 TRPC4beta/mu-opioid, duplicates, 10 µM (AID 2426;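 active means fluorescence ratio normalized to control raised more than 50% in primary screen plus both repeat runs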;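 on activation: percent rise of integrated ratio over buffer wells lacking compound which define 0%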). To be noted: Fluo4 calcium fluorescence, at 10 µM; hits give high values.
Test [2] has as its system transient receptor potential cation channel C4 beta (TRPC4), mouse. Put plainly: activators of mouse TRPC4 channel, confirmation, cell-based, second round, Fluo4, HEK293 TRPC4beta/mu-opioid, 1 µM (AID 2461;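 active means primary screen active and over 50% activation in each of two duplicate runs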;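 on activation: 0% = wells without test compound as baseline of integrated fluorescence ratio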). To be noted: Fluo4 calcium fluorescence, at 1 µM; hits give high values.
The subject of test [3] is TRPC4 (transient receptor potential cation channel C4 beta), mouse. Put plainly: positive allosteric modulators of mouse TRPC4, confirmation, cell-based, second round, Fluo-4, HEK293 TRPC4beta/mu-opioid, 1 µM (AID 2554;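 active means primary screen hit whose fluorescence ratio, in both repeats, exceeds the weak agonist control mean by 3 SD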). To be noted: DAMGO EC20, Fluo-4 calcium flux, at 1 µM; hits give high values. A general note: A change in cytosolic calcium serves as a functional read-out for many receptors and channels.

The test system of test [4] is TRPC4 beta (transient receptor potential cation channel C4), mouse. Briefly: positive allosteric modulators of mouse TRPC4, confirmation, cell-based, Fluo-4, HEK293 TRPC4beta/mu-opioid (AID 2555;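 active means primary screen hit whose calcium fluorescence ratio, in both repeats, exceeds the weak agonist control mean by 3 SD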). As to conditions: DAMGO EC20, Fluo-4 calcium flux, at 10 µM; hits give high values.
For test [5], the target named is Short transient receptor potential channel 4 (Mus musculus) (UniProt Q9QUQ5). Briefly: inhibitors of mouse TRPC4 channel, confirmation, cell-based, Fluo4, HEK293 TRPC4beta/mu-opioid (AID 2636;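 active means calcium signal cut by more than 3 SD below the full-agonist control yet still positive, in both repeats and the earlier primary screen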). As to conditions: DAMGO, Fluo4 calcium flux, at 10 µM; hits give high values.
For test [6] the target is unchanged. Put plainly: inhibitors of mouse TRPC4 channel, confirmation, cell-based, second round, Fluo4, HEK293 TRPC4beta/mu-opioid, 1 µM (AID 2637;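 active means calcium signal ratio cut to more than 3 SD under the fully stimulated control mean yet still positive, in both repeats and the primary screen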). To be noted: Fluo4 calcium flux, DAMGO, at 1 µM; hits give high values.
Test [7] has the same target. Put plainly: TRPC4 positive allosteric modulators, dose response, cell-based, HEK293 TRPC4/mu-opioid, Fluo-4 calcium, EC20 DAMGO (AID 434941;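 active means earlier screen potentiator hit that boosts the TRPC4 ion channel at some dose, with a dose response; inactive means no potentiation, no dose response, or not a prior hit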;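 further: calcium entry triggered by an EC20 dose of DAMGO at the co-expressed mu-opioid receptor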).
For test [8] the target is unchanged. Put plainly: mouse TRPC4 channel inhibitors, dose response, cell-based, HEK293 TRPC4/mu-opioid, Fluo-4 calcium (AID 434942;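 active means primary screen inhibitor hit that blocks the TRPC4 channel at some tested dose, yielding a dose curve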).
For test [9], the target named is Short transient receptor potential channel 6 (Mus musculus) (UniProt Q61143). Put plainly: inhibition of mouse TRPC6 channel, confirmation, selectivity assay for TRPC4 inhibitor project, cell-based, HEK293, membrane potential dye, duplicate (AID 434948;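 active means active in primary screen and both duplicates, each dropping signal beyond three positive-control SD with fluorescence still positive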). As to conditions: HEK293 TRPC6, membrane potential dye fluorescence, at 10 µM, stimulated with maximal-effect acetylcholine; hits give high values.

For test [10] the target is unchanged. Briefly: activation of mouse TRPC6 channel, confirmation, selectivity assay for TRPC4 activator project, cell-based, HEK293, membrane potential dye, duplicate (AID 434950).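 On activation: 0% = buffer only wells and 100% = acetylcholine maximal-effect wells.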 As to conditions: HEK293 TRPC6, membrane potential fluorescence, at 10 µM; hits give high values.
For test [11] the target is unchanged. Put plainly: TRPC6 potentiation by TRPC4 potentiator hits, confirmation, selectivity assay for TRPC4 potentiator project, HEK293 cells, membrane potential dye, duplicate (AID 434952;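 active means compound raising the membrane signal above positive-control mean plus 3 SD in both repeats, and a primary screen hit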). To be noted: HEK293 TRPC6, membrane potential dye fluorescence, at 10 µM, maximal acetylcholine added after compound; hits give high values.
For test [12], the target named is Short transient receptor potential channel 4 (Mus musculus) (UniProt Q9QUQ5). Put plainly: calcium flux activators in TRPC4/5HT1a cells, counter-screen for TRPC4 activator project, cell-based, second counter screen, HEK293 TRPC4/5HT1a, Fluo-4 (AID 434977;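 active means calcium signal rise above buffer-control mean plus 5 SD in both duplicates, and also a hit in the primary screen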;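 on activation: plate controls were assay buffer for no effect and maximal serotonin response for full effect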). As to conditions: Fluo-4 calcium flux, at 10 µM; hits give high values.
Test [13] in a line: calcium flux inhibitors in TRPC4/5HT1a cells, confirmation, counter-screen for TRPC4 inhibitor project, cell-based, second counter screen, HEK293 TRPC4/5HT1a, Fluo-4 (AID 434978;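 active means primary screen active whose calcium signal fell more than 3 SD beyond the full-serotonin control mean in both duplicate plates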;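 further: serotonin given first at submaximal then at maximal dose after compound preincubation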). As to conditions: Fluo-4 calcium flux, at 10 µM, serotonin added to trigger calcium flux; hits give high values.
Test [14] has as its system TRPC4 (mouse), co-expressed with 5HT1a in HEK293. Briefly: calcium flux potentiators in TRPC4/5HT1a cells, confirmation, counter-screen for TRPC4 potentiator project, cell-based, second counter screen, HEK293 TRPC4/5HT1a, Fluo-4 (AID 434979;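 active means signal rise over 3 SD above mean of control wells given weak agonist, in both repeats and first screen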). As to conditions: Fluo-4 calcium flux, at 10 µM, serotonin added at its EC20 dose; hits give high values.
Test [15] is described as follows: calcium flux activation in mu-opioid HEK293 cells, confirmation, counter-screen for TRPC4 activator project, cell-based, HEK293 mu-opioid receptor line (AID 449723;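 active means hit in primary screen, with calcium signal over 5 SD above buffer well mean in both duplicates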;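 further: counter screen cells carry the mu-opioid receptor alone and lack TRPC4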). To be noted: Fluo-4 calcium fluorescence, at 10 µM; hits give high values.
The nature of test [16]: calcium flux enhancement in mu-opioid HEK293 cells, confirmation, counter-screen for TRPC4 allosteric potentiator project, cell-based, HEK293 mu-opioid receptor line (AID 449724;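 active means calcium signal rise more than 3 SD above the low-dose agonist control mean, in both duplicate plates and the primary screen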;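 further: HEK293 cells carrying mu-opioid receptor only with no TRPC4 channel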). To be noted: Fluo-4 calcium flux, at 10 µM, compound added before EC20 DAMGO stimulus; hits give high values.

Structures are written as SMILES. For part of these data: Entries with a potency or affinity are not part of this list. The source made the active and inactive calls.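 How the source made its calls, unless noted: active means membrane potential signal rise above negative control mean plus 3 SD in both duplicates, also active in the earlier TRPC4 screen; inactive means the rest.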

Short transient receptor potential channel 4 (Mus musculus), sequence (Q9QUQ5 whole entry, looked up): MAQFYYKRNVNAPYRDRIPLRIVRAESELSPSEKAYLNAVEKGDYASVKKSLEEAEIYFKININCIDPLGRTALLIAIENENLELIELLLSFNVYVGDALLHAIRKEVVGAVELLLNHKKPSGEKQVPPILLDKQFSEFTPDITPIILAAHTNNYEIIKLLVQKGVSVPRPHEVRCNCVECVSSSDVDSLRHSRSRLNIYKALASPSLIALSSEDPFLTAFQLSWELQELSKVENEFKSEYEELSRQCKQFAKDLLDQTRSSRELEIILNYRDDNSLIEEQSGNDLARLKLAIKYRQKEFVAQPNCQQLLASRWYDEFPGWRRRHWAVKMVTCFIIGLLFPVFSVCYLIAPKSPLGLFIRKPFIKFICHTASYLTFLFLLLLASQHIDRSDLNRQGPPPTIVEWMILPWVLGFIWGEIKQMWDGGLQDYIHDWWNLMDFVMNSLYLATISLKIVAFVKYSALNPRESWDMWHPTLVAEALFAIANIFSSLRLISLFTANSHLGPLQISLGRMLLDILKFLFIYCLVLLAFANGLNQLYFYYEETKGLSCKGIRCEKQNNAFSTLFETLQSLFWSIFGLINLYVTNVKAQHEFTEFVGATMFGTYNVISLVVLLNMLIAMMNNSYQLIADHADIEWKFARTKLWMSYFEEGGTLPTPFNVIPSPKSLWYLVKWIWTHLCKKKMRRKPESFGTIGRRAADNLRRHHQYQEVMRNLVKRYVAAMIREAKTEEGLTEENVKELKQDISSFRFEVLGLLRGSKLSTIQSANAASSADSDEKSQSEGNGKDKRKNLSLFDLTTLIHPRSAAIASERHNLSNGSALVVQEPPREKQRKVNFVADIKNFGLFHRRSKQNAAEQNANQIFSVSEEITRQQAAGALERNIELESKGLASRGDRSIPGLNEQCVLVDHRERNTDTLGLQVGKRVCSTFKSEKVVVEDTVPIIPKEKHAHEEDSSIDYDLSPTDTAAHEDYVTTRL
Short transient receptor potential channel 6 (Mus musculus), sequence (Q61143 whole entry, looked up): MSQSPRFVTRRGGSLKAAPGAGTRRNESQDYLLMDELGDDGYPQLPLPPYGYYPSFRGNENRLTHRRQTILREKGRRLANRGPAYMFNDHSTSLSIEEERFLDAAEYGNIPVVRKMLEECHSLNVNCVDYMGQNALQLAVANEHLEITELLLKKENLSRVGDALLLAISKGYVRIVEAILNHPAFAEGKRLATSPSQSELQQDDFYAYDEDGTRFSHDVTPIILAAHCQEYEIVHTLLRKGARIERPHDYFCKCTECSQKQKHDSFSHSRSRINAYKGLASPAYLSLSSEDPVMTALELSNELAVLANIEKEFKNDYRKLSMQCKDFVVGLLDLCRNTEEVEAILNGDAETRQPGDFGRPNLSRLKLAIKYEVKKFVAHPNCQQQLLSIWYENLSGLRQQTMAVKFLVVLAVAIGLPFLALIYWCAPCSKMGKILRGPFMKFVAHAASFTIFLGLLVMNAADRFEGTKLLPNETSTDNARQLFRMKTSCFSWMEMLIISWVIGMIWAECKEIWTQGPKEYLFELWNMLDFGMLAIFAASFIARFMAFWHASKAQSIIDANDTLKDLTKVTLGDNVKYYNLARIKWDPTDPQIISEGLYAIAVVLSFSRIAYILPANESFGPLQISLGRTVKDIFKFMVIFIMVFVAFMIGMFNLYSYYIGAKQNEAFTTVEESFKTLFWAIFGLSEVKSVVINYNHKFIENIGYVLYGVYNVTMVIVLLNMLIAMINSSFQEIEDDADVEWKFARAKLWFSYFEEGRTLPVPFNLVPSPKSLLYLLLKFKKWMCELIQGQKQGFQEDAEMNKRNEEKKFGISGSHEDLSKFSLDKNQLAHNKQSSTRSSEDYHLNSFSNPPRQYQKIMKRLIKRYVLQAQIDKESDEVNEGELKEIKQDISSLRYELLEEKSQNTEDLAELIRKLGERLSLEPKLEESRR

With `CCn1c(N2CCN(CC(=O)Nc3cccc(C)c3C)CC2)nc2ccccc21`, the activation in test [1] is 120% (active); in test [2], 57% (active); in test [10], 56.5% (active); in test [12], 23.9% (active). The result in test [3], in [4], in test [5], in test [6], in [7] and in test [8] was inactive. For the same molecule, the outcome in [9], in test [11], in test [13], in [14], in test [15] and in test [16] was inactive.

Turning to `CN(C)CCCN(C(=O)c1ccc(S(=O)(=O)N2CCc3ccccc3C2)cc1)c1nc2c(F)cc(F)cc2s1`, the activation in test [1] is 73% (active). The result in test [2], in [3], in [4], in [5], in [6] and in test [7] was inactive. In addition, the result in test [8], in test [9], in test [10], in test [11], in test [12] and in [13] was inactive. Besides, the outcome in [14], in [15] and in [16] was inactive.

For `O=C(NC1CC1)C1=C[C@H](c2csc3ccccc23)C[C@H](OCc2ccc(CO)cc2)O1`, the outcome in test [1], in test [2], in [3], in test [4], in [5] and in test [6] was inactive. Moreover, the outcome in test [7], in test [8], in [9], in test [11], in test [12] and in [13] was inactive. In addition, the result in test [14], in [15] and in [16] was inactive. Besides, in test [10], the activation was 35.5% (active).

In the case of `CCOc1ccccc1C1CC(c2ccc(Cl)cc2)Nc2nc(N)nn21` (stereo not given), the results for the activation in [1] and in test [12] were 243% (active) and 6.24% (active), respectively. Moreover, the result in [2], in [3], in test [4], in test [5], in [6] and in test [7] was inactive. The outcome in [8], in [9], in test [10], in test [11], in test [13] and in test [14] was inactive. Besides, the result in test [15] and in [16] was inactive.

Consider `CCCN(CCC)CCCNC(=O)c1ccc2c(Cl)c3c(nc2c1)CCC3`, for which the activation in test [1] is 90% (active); in test [2], 89% (active); in [10] it was 27% (active); in test [12], 105% (active). Further, the result in test [3], in test [4], in [5], in [6], in test [7] and in test [8] was inactive. In addition, the molecule was classed as inactive in [9], in test [11], in test [13], in test [14], in test [15] and in test [16].

On to `O=C(Cc1cccc(F)c1F)NC1CCCN(Cc2ccc(Cl)cc2)C1` (stereo not given), for which the outcome in test [1], in test [2], in [3], in test [4], in test [5] and in test [6] was inactive. In addition, the result in [7], in test [8], in test [9], in test [11], in [12] and in [13] was inactive. Moreover, the outcome in [14], in test [15] and in test [16] was inactive. In addition, the activation in test [10] was 37.5% (active).

Consider `CCCCN(CC)CCNC(=O)c1cc2c(-c3ccc(Cl)cc3)nn(C)c2s1`, for which the outcome in [1], in test [2], in [3], in test [4], in [5] and in [6] was inactive. Besides, the outcome in [7], in [8], in test [9], in [10], in test [11] and in test [13] was inactive. In addition, the outcome in test [14], in [15] and in [16] was inactive. For the same molecule, the activation in [12] was 20.5% (active).

Regarding `CC(COc1ccccc1)N1CCC(CO)(CCc2ccccc2)CC1` (stereo not given), the outcome in test [1], in test [2], in [3], in test [4], in test [5] and in test [6] was inactive. The outcome in test [7], in test [8], in test [9], in test [11], in [12] and in test [13] was inactive. The result in test [14], in test [15] and in [16] was inactive. In addition, in [10], the activation is 95.5% (active).

On to `COc1ccc(-n2nc(C(=O)NCC(=O)NCCCN3CC(C)CC(C)C3)c3ccccc3c2=O)cc1Cl` (stereo not given), for which the outcome in test [1], in test [2], in [3], in [4], in [5] and in [6] was inactive. The result in test [7], in [8], in test [9], in [10], in [11] and in [13] was inactive. The result in [14], in test [15] and in [16] was inactive. The activation in test [12] was 12.2% (active).

For the molecule `CCN1CCN(c2ncnc3sc(C)c(-c4ccccc4)c23)CC1`, the activation in [1] was 107% (active). Also, the result in test [2], in test [3], in test [4], in test [5], in test [6] and in [7] was inactive. For the same molecule, the outcome in test [8], in [9], in test [10], in [11], in test [12] and in test [13] was inactive. Further, the outcome in test [14], in test [15] and in [16] was inactive.

With `CC(C)(C)c1cc(O)c(C(C)(C)C)cc1O`, the values for the activation in [1], in test [12] and in [15] were 100% (active), 55.9% (active) and 47.1% (active), respectively. The result in [2], in test [3], in test [4], in [5], in test [6] and in test [7] was inactive. The outcome in [8], in test [9], in test [10], in [11], in test [13] and in [14] was inactive. In addition, the result in test [16] was inactive.

Turning to `CCOC(=O)C1(CCOC)CCN(Cc2ccccc2-c2ccco2)CC1`, the values for the activation in [1] and in test [10] were 60% (active) and 68.5% (active), respectively. In addition, the result in [2], in test [3], in test [4], in [5], in test [6] and in [7] was inactive. Also, the outcome in test [8], in test [9], in test [11], in test [12], in test [13] and in test [14] was inactive. Also, the result in [15] and in test [16] was inactive.

Turning to `N=c1n(Cc2ccccc2)c2ccccc2n1CC(O)COc1ccccc1` (stereo not given), the outcome in [1], in test [2], in test [3], in test [4], in test [5] and in test [6] was inactive. In addition, the result in test [7], in [8], in test [9], in test [11], in test [12] and in test [13] was inactive. Further, the outcome in test [14], in [15] and in test [16] was inactive. In test [10], the activation is 54% (active).

Turning to `COc1ccc(-c2nn(-c3ccccc3C)cc2CNCc2cccnc2)cc1F`, the activation in [1] is 128% (active); in test [10], 33% (active). Moreover, the outcome in [2], in [3], in test [4], in test [5], in test [6] and in test [7] was inactive. In addition, the result in test [8], in [9], in test [11], in test [12], in test [13] and in test [14] was inactive. The result in test [15] and in test [16] was inactive.

On to `COc1ccc(C(CNC(=O)c2cccc(Br)c2)N2CCCC2)cc1` (stereo not given), for which the result in test [1], in test [2], in test [3], in test [4], in [5] and in test [6] was inactive. Also, the outcome in test [7], in test [8], in test [9], in test [11], in test [12] and in [13] was inactive. In addition, the result in test [14], in [15] and in test [16] was inactive. Besides, the activation in [10] is 61.5% (active).
